# From PubChem BioAssay (NCATS)
# “And” between values parts separate entries of the source, which are not always exact repeats. Equal entries are not always repeated. A number with no mark means an inactive call. Inconclusive results are not listed. The source made the active and inactive calls. Unless noted, calls come from the whole dose curve; as a rule, active = well fitted curve in the direction sought with a large enough effect; inconclusive = small, poorly fitted or top-dose-only effect, or another doubt; inactive = no such curve, though single readings can be large; an effect the other way counts as inactive or inconclusive.
# How the values were obtained:
# [1] = qHTS of Nrf2 Activators: LOPAC Validation (AID 624149); note: 0% is about no effect
# Procedure, shortened: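 Luciferase signal from ARE activation, read with Steady-Glo after 30 min at room temperature. Compounds were pin-transferred onto AREc32_Fluc cells (1000/well, OPTI-MEM/5% FBS, seeded overnight) and left 24 hr at 37 deg C.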
# [2] = qHTS assay for small molecule agonists of the antioxidant response element (ARE) signaling pathway (AID 651741; active = well fitted activation curve with a large enough effect in the signal ratio; the % refers to the signal ratio; note: % of control where 0% means no effect)
# Procedure, shortened: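 Beta-lactamase reporter under ARE control in HepG2 cells, 2,000 per well, was induced by 16 h compound treatment at 37 C. Read-out was fluorescence from LiveBLAzer B/G FRET substrate after 2 h at room temperature.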
# [3] = qHTS assay for small molecule activators of the p53 signaling pathway (AID 651743; active = well fitted activation curve with a large enough effect in the signal ratio, not every such curve was filed as active; the % refers to the signal ratio; note: series mostly up to about 92 µM; % of control where 0% means no effect); settings: HCT-116 p53RE-bla, beta-lactamase FRET ratio, 16 h; active compounds read high
# Procedure, shortened: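 After 16 hours compound treatment at 37 C, HCT-116 cells stably expressing p53RE-driven beta-lactamase were loaded with LiveBLAzer B/G FRET substrate for 2 hours at room temperature. Fluorescence intensity served as the p53 activation read-out.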
# [4] = qHTS assay for small molecule activators of the nuclear factor-kappa B (NF-kB) signaling pathway (AID 651749; active = well fitted activation curve with a large enough effect in the signal ratio; the % refers to the signal ratio; note: series mostly up to about 77 µM; % of control where 0% means no effect); settings: NF-kB-bla ME-180 cells, beta-lactamase FRET ratio, 16 h; activation: active compounds read high
# Procedure, shortened: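 Activation measured after 16 hr compound treatment at 37C, 5% CO2, of 2,000 ME-180 cells/well stably expressing an NF-kB response element–driven beta-lactamase reporter, via FRET-disruption fluorescence.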
# [5] = target: Tumor necrosis factor (Homo sapiens) (UniProt P01375); assay: qHTS assay to identify small molecules that stimulate Tumor Necrosis Factor-alpha (TNF-alpha) secretion (AID 651757; active = well fitted curve in the direction sought with a large enough effect in the signal ratio; the % refers to the signal ratio; note: 0% is about no effect)
# Tumor necrosis factor (Homo sapiens), sequence (P01375 whole entry, looked up): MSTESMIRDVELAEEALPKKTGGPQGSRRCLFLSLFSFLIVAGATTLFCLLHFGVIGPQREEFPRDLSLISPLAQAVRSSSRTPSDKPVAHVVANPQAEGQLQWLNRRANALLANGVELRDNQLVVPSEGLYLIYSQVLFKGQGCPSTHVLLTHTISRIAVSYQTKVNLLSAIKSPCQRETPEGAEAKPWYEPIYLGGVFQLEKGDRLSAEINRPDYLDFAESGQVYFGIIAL
# Procedure, shortened: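 Secreted TNF-alpha quantified by TR-FRET sandwich of two labeled anti-TNF-alpha antibodies, incubated 3 hr at room temperature. Preceded by 17 hr, 37 C compound treatment of THP-1 cells at 3000 cells/well.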
# [6] = qHTS assay for environmental chemicals that activate the Aryl hydrocarbon Receptor (AhR) signaling pathway (AID 651777); settings: 1A2-DRE human hepatoma cells, luciferase, 24 h; active compounds read high; note: % of control where 0% means no effect; nearly all actives have a fitted effect of over 15% in size
# Procedure, shortened: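 Measured luciferase activity, read 30 min after One-Glo addition at room temperature, from human hepatoma cells bearing a dioxin response element–CYP1A2 promoter reporter and exposed to compound for 24 hr at 37 C.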
# [7] = target: Peroxisome proliferator-activated receptor alpha (Homo sapiens) (UniProt Q07869); assay: qHTS assay for small molecule agonists of the peroxisome proliferator-activated receptor alpha (PPARalpha) signaling pathway (AID 651778); settings: PathHunter PPARalpha complementation, chemiluminescence, 6 h; active compounds read high; note: % of control where 0% means no effect
# Peroxisome proliferator-activated receptor alpha (Homo sapiens), sequence (Q07869 whole entry, looked up): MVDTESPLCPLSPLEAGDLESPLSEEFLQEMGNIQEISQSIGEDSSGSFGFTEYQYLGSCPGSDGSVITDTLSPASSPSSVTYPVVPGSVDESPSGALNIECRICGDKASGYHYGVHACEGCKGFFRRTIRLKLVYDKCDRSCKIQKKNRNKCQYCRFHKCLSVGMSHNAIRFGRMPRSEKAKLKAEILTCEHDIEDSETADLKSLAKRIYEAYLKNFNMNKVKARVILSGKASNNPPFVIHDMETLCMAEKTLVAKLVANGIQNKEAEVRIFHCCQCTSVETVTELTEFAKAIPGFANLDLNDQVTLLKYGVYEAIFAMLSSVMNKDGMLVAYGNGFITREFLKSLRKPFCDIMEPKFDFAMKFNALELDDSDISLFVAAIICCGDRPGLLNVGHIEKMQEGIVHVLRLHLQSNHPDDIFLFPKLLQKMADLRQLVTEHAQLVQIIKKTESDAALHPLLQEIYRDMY
# Procedure, shortened: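 Chemiluminescence from complemented enzyme reported PPARalpha activation in cells after 6 hr of compound treatment at 37 C. The detection reagent was incubated for 60 min at room temperature, and compounds were scored as agonists.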
# [8] = qHTS for Inhibitors of Ubiquitin-specific Protease USP2a Using CHOP2 as the Reporter: K633 Counterscreen (AID 652168); note: series mostly up to about 57 µM; % of control where 0% means no effect
# Procedure, shortened: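 Detection-system control: fluorescence of K48-linked DiUb-4IQF substrate (100 nM as added) tracked over time, Ex 525/Em 598, with pinned compounds and no enzyme, in pH 8 Tris buffer containing beta-mercaptoethanol and 0.05% Chaps.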
# [9] = qHTS assay for small molecule disruptors of the mitochondrial membrane potential - 1 hr assay (AID 651754; calls by dose curve; note: potency is the fitted concentration of half-maximal effect; nearly all actives have a fitted effect of over 35% in size)
# Procedure, shortened: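 Mitochondrial potential in living HepG2 cells after 1 hr compound treatment at 37C was read with Mito-MPS dye added for a further 30 min. Red aggregate and green monomer fluorescence were measured; loss of potential leaves dye as cytoplasmic monomers.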
# [10] = qHTS assay for small molecule disruptors of the mitochondrial membrane potential - 5 hr assay (AID 651755; calls by dose curve; note: potency is the fitted concentration of half-maximal effect; nearly all actives have a fitted effect of over 40% in size)
# Procedure, shortened: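 Membrane-potential dye readout: red aggregate (540 ex/590 em) versus green monomer (490 ex/535 em) fluorescence after 30 min dye loading, following 5 hr compound exposure at 37C of overnight-plated HepG2 cells.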
# [11] = target: Glucagon-like peptide 1 receptor (Homo sapiens) (UniProt P43220); assay: qHTS of GLP-1 Receptor Agonists: LOPAC Validation (AID 624148);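 note: luminescence from a luciferase reporter switched on by cAMP; 0% is about no effect; higher luminescence signal means agonism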
# Glucagon-like peptide 1 receptor (Homo sapiens), sequence (P43220 whole entry, looked up): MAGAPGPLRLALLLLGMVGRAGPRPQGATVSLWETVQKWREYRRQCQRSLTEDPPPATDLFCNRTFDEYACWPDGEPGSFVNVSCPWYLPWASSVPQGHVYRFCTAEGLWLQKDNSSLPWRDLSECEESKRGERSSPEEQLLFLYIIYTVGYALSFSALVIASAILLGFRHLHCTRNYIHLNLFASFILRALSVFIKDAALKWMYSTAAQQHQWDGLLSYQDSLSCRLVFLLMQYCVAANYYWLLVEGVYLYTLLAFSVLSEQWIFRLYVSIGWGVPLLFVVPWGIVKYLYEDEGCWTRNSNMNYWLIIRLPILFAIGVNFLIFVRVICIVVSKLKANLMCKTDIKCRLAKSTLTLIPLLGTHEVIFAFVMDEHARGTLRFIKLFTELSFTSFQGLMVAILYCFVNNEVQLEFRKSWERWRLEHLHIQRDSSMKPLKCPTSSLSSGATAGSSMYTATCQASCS
# Procedure, shortened: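 Agonism scored as increased luciferase luminescence driven by cAMP in HEK293 clones carrying GLP-1R. Cells settled 12 hours, received compound for 4-6 hr at 37 deg C, 5% CO2, and were read after 12 min detection reagent at RT.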
structure (smiles),measurement,setting,value
CC(C)NC[C@H](O)c1ccc(O)c(O)c1,outcome,[1],inactive
Nc1ccc(S(=O)(=O)Nc2nccs2)cc1,Potency,[2],inactive
same,activation,[3],-5.45%
same,activation,[4],0.351%
same,outcome,[5],inactive
same,activation,[6],-0.168%
same,max response,[7],-1.3%
same,outcome,[8],inactive
Cc1cc2nc3c(=O)[nH]c(=O)nc-3n(C[C@H](O)[C@H](O)[C@H](O)CO)c2cc1C,activation,[3],-9.36%
same,Potency,[9],5.96 µM (active)
same,Potency,[10],7.5 µM (active)
same,max response,[7],3.79%
NCCNCCNCCNCCN,Potency,[2],inactive
same,activation,[4],-1.8% and -0.273%
same,outcome,[5],inactive
same,activation,[6],-0.491% and -2.35%
same,max response,[7],-1.59% and -2.29%
CC1(C)[C@@H]2CC[C@@]1(C)C(=O)C2,Potency,[2],inactive
same,activation,[3],0.0082%
same,activation,[4],-0.497%
same,outcome,[5],inactive
same,activation,[6],1.1%
same,max response,[7],1.14%
CNC(=O)Oc1ccc2c(c1)[C@]1(C)CCN(C)[C@@H]1N2C,outcome,[11],inactive
same,outcome,[1],inactive
same,activation,[3],-2.62%
same,activation,[4],1%
same,activation,[6],2.6%
same,max response,[7],-3.11%
